Reference: PubChem BioAssay (NCI)
About 83,000 compounds went through this panel and 20% of them were active in at least one assay; those are over-represented in the sample as a whole.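 48-hour exposure, single concentration, 96-well plates; percent growth endpoint where 0 means no net growth. Active: below 10.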 Activity calls are given as the source filed them.

System: MDA-MB-468 breast
Assay: NCI-60 one-dose screen, 48 h (100 = growth as untreated, 0 = no growth, -100 = all killed)
Conditions: 10 µM unless noted

Row | SMILES | growth
1 | COC(=O)c1[nH]cnc1/N=N/N(C)CCO | 87.2% (inactive)
2 | CC(=O)NCC(=O)N1[C@@H]2CC[C@H]1c1ccc(Nc3ncc(C(F)(F)F)c(NC4CCC4)n3)cc12 | 72% [2.5 µM] (inactive)
3 | O=C1c2c(c3c4cc(Br)ccc4[nH]c3c3ccc4ccccc4c23)C(=O)N1CCO | 100% (inactive)
4 | CNC(=O)c1cc(Oc2ccc3c(c2)sc2nc(-c4ccc(Cl)c(C(F)(F)F)c4)cn23)ccn1 | 5.6% (active)
5 | Nc1n[nH]c2cccc(C#Cc3cccc(NC(=O)c4cc(F)cc(C(F)(F)F)c4)c3)c12 | 92.2% (inactive)
6 | O=c1cc(-c2ccccc2)nc2sc(-c3c[nH]c4ccc(Br)cc34)nn12 | 87.2% (inactive)
7 | Cn1c(=O)c2[nH]c(CCCc3nc4c([nH]3)c(=O)n(C)c(=O)n4C)nc2n(C)c1=O | 103% (inactive)
8 | COc1cc(OC)c(NC(=O)n2ncc3cc(Nc4ncnc5ccccc45)ccc32)cc1Cl | -5.26% (active)
9 | Cc1ccc2c(c1)C(C)Cc1c(Cl)ncnc1N2C (centres undefined) | -26.4% (active)
10 | CC(O)C(F)(F)C(F)(F)C(F)(F)F (centres undefined) | 96.4% (inactive)
11 | C=CCC(CCCC)(C(=O)OCC)C(=O)OCC | 107% (inactive)
12 | O=c1c(-c2nc3ccccc3[nH]2)cc2ccccc2n1Cc1cn(Cc2ccc(F)cc2)nn1 | 4.78% (active)
13 | COc1ccc(/C=N\NC(=O)c2ccc3nc(-c4ccc(Cl)cc4)[nH]c3c2)cc1 | 24.2% (inactive)
14 | O=C(N/N=C/c1ccc([N+](=O)[O-])s1)c1[nH]c2ccc(Br)cc2c1-c1ccccc1 | 24.8% (inactive)
